Rows were chosen to be rich in hits. Some 4.9% of all compounds tested hit in one or more screens of this group.
tim10-1 inh = growth inhibitors of tim10-1 mutant yeast, primary screen, luminescence, uHTS; AID 463190, 2010; inhibition, % at 20 µM; actives 2.2% (n = 330,000); S. cerevisiae tim10-1 ts strain growth, BacTiter-Glo, 24 h;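 active means inhibition of at least 40%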;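 further: mutant grown at 25 °C; 0% = DMSO wells with yeast and 100% = wells holding no yeast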
TIM10 inh = growth inhibitors of isogenic TIM10 control yeast, primary screen, counter-screen for tim10-1 yeast inhibitor project, luminescence, uHTS; actives 1.4% (n = 330,000); inhibition, % at 10 µM; S. cerevisiae TIM10 strain growth, BacTiter-Glo luminescence, 24 h;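 active means inhibition of 40% or more at the single tested concentration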;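 further: wild-type TIM10 isogenic control strain grown at permissive 25 °C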
tim23-1 inh = growth inhibitors of tim23-1 mutant yeast, primary screen, luminescence, uHTS | S. cerevisiae tim23-1 growth, BacTiter-Glo luminescence, 24 h | inhibition, % at 20 µM | actives 1.3% (n = 330,000) | AID 463212, 2010;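 active means growth inhibition of the mutant yeast at or above 50%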;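 further: temperature-sensitive mutant grown at 25 °C; plate controls were DMSO-treated mutant yeast for no effect and medium wells lacking yeast for full effect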
NALP3 yeast inh = NALP3 inflammasome inhibitors in reconstituted yeast, primary screen, luminescence, uHTS | Yeast reconstituted NLRP3/ASC/caspase-1, beta-gal luminescence, 24 h | inhibition, % at 10 µM | actives 0.39% (n = 330,000);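 active means inhibition of 50% or more; inactive means inhibition below 50%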;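 further: plate controls were induced DMSO wells for no effect and uninduced yeast grown without galactose for full effect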
NALP1 inh = NALP1 inflammasome inhibitors in reconstituted yeast, colorimetric, S. cerevisiae, triplicate retest; S. cerevisiae NALP1/ASC/caspase-1 growth, X-gal OD620, 72 h; inhibition, % at 10 µM; actives 0.61% (n = 280,000); AID 2071, 2009; in the data active means inhibition mostly above about 24%, no sharp cut-off; inactive means mostly below about 32%
SKKanGAS inh = S. pyogenes SKKanGAS growth inhibitors in kanamycin, primary screen, streptokinase expression inhibitor project, SKKanGAS strain, BacTiter-Glo luminescence; 6 h; inhibition, % at 7.5 µM; actives 1.3% (n = 300,000); AID 1662, 2009;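 active means mean replicate score, as percent of positive control median, at least 50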;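 further: strain carries kanamycin resistance gene driven by streptokinase promoter and grows in 40 µg/ml kanamycin; loss of luminescence reflects streptokinase promoter inhibition or plain growth inhibition; 0% = median of DMSO wells and 100% = positive control at its reference dose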
tim23-1 conf = tim23-1 mutant yeast growth inhibitors, confirmation, luminescence, single concentration. shares compounds with tim23-1 inh. S. cerevisiae tim23-1 growth, BacTiter-Glo luminescence, 24 h. inhibition, % at 20 µM. actives 83% (n = 4,400);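 active means inhibition above about 39% in either of two replicate wells at 20 µM, limit read from the data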;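 further: temperature-sensitive tim23-1 mutant grown at 25 °C; 0% = DMSO wells with yeast and 100% = medium wells without yeast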
* marks the source's active call; other numbers are inactive results; · = no result given.

SMILES | tim10-1 inh | TIM10 inh | tim23-1 inh | NALP3 yeast inh | NALP1 inh | SKKanGAS inh | tim23-1 conf
O=C(Nc1cccc(-c2ccc(N3CCCCC3)nn2)c1)c1ccc(Br)o1 | 37.5 | 19.1 | 53.5* | 17.5 | · | 43.7 | 58.7*
Oc1ccc(Br)cc1C=Nc1cccn2cc(-c3ccccc3)nc12 | 28.6 | 4.2 | 54.3* | -9.6 | 9.2 | 14.1 | 53.9*
COc1ccc2nc3n(c(=O)c2c1)-c1ccccc1C(=O)NC3Cc1ccccc1 (configuration not stated) | -3.7 | -3.1 | 8.0 | 19.3 | · | · | ·
COc1ccc(C2CC(=O)C(C=NCCCO)=C(O)C2)cc1 (configuration not stated) | 4.6 | 4.4 | 10.7 | 3.0 | 4.9 | 0.4 | ·
CCn1cc(C(=O)O)c(=O)c2cc(F)c(N3CCN(C(=O)Nc4ccccc4)CC3)cc21 | 6.2 | 8.7 | -4.7 | 5.0 | 31.9 | 35.2 | ·
COc1ccc(S(=O)(=O)N=C2C=C(C)C(=O)C(C)=C2)cc1 | 17.5 | 7.1 | 17.8 | -12.7 | 14.1 | 10.3 | ·
O=C(Nc1cccc(OC(=O)c2ccc(Br)o2)c1)c1ccccc1 | 24.1 | 35.6 | 64.2* | 21.8 | 8.2 | -7.9 | 57.3*
O=C(Nc1ccccc1)OC1CCC2CC1CCC2OC(=O)Nc1ccccc1 (configuration not stated) | 1.9 | 15.3 | 53.0* | -9.2 | 14.7 | 52.0* | 38.5
CCOc1ccc(S(=O)(=O)N2CCCC(C(=O)NC3CCCC3)C2)cc1 (configuration not stated) | -5.3 | 3.9 | 8.2 | 10.4 | -9.1 | -4.9 | ·
Clc1cc2cccnc2c2ncccc12 | 9.4 | 13.9 | 64.7* | 21.4 | · | · | 38.9
COc1ccc(-c2cc3nnc(-c4ccccc4)nc3s2)cc1 | 2.8 | 0.5 | 4.1 | 16.9 | -49.4 | 3.7 | ·
Cc1cccc(/C=N/NC(=O)c2ccccc2OCc2cccc(Br)c2)n1 | 24.7 | 0.2 | 51.5* | 10.5 | -4.1 | 60.9* | 55.4*
CN1CCN(C2Cc3cc(Cl)ccc3Sc3cc(F)ccc32)CC1 (configuration not stated) | 14.5 | 32.1 | 9.9 | 34.9 | · | 7.1 | ·
CCCNC(=O)c1n[nH]c2c1CC(C(C)(C)CC)CC2 (configuration not stated) | 37.2 | 23.6 | 57.3* | 9.6 | · | · | 58.2*
CC(C)Cn1cnc2c(c(-c3ccccc3)c(-c3ccccc3)n2Cc2ccco2)c1=N | 30.9 | -13.3 | 75.6* | 17.8 | -5.4 | -1.1 | 40.7*
COc1ccc(Nc2nc(N)c([N+](=O)[O-])c(NC3CCCCC3)n2)cc1 | 39.3 | 23.0 | 62.1* | 25.1 | 4.0 | 31.5 | 51.9*
CCCN1C(C)C(C(=O)OCC)=CN(Cc2ccc(Br)cc2)S1(=O)=O (configuration not stated) | 7.0 | -27.3 | 29.5 | · | · | · | ·
CCOP(=O)(OCC)C(Nc1ccccc1)c1cc(OC)ccc1OC (configuration not stated) | 17.4 | 17.2 | 51.9* | -3.2 | 17.8 | -2.0 | 25.6
COc1ccccc1NCC(=O)NC(=O)NC1CCCCC1 | 10.6 | 2.6 | 13.1 | 22.1 | · | · | ·
COc1ccc(Br)cc1-c1nc(CCl)cs1 | 37.0 | 36.7 | 51.4* | 23.1 | -34.3 | -0.7 | 57.1*
COC(=O)c1ccc(-c2ccc(C(c3c(C)[nH][nH]c3=O)c3c(C)[nH][nH]c3=O)o2)cc1 | 0.4 | -6.5 | 57.1* | 12.0 | 18.9 | -1.5 | 37.4*
Cc1ccccc1NC(=S)N(Cc1cccs1)C1CCCCC1 | 33.9 | 28.1 | 51.2* | 8.2 | 21.9 | 0.1 | 39.0*
COc1ccc(S(=O)(=O)Nc2cccc3c2O[C@H](CN(C)CC2CCCCC2)[C@@H](C)CN([C@H](C)CO)C3=O)cc1 | 9.1 | -0.7 | 21.1 | 13.0 | · | · | ·
N/C(Cc1ccc(Cl)c(Cl)c1)=N\OC(=O)c1ccc(Br)o1 | 39.8 | -11.9 | 76.7* | 3.7 | -1.5 | -8.2 | 80.2*
COCCn1c(C)cc(C(=O)COC(=O)c2ccc([N+](=O)[O-])o2)c1C | 22.6 | 19.8 | 51.8* | 12.6 | 14.4 | 1.5 | 58.6*
SMILES | tim10-1 inh | TIM10 inh | tim23-1 inh | NALP3 yeast inh | NALP1 inh | SKKanGAS inh | tim23-1 conf
C#CCOCCOCCOCCNc1nc(N2CCN(C(=O)CCCCCCCCCCNC(=O)[C@H](CCCCN)n3cc(CCO)nn3)CC2)nc(N2CCN(C(=O)CCCCCCCCCCNC(=O)[C@H](CCCCN)n3cc(C[C@@H](C)CC)nn3)CC2)n1 | 27.9 | 12.6 | 57.1* | 9.3 | · | · | 56.4*
CC(C)Cc1nnc(NC(=O)CCC(=O)NC2CCCC2)s1 | 5.5 | 4.8 | -10.6 | 3.3 | 27.4 | 7.9 | ·
O=C(O)c1ccc(N=Cc2c(O)ccc3oc4c(c23)CCCC4)cc1 | 13.7 | 24.9 | 65.7* | 13.3 | -1.0 | 15.4 | 71.2*
O=C(CS(=O)(=O)c1ccccc1)Nc1nc(-c2ccc(F)cc2)cs1 | 26.6 | 38.8 | 57.3* | -23.7 | -0.3 | 15.3 | 48.9*
CCN1CCc2c(OCC(=O)N3N=C(c4cccs4)CC3c3ccc(F)cc3)cccc2C1=O (configuration not stated) | 21.0 | 22.1 | 23.2 | 5.7 | 30.9 | 17.7 | ·
N=c1c2c(-c3ccccc3)c(-c3ccccc3)n(Cc3ccco3)c2ncn1Cc1ccccc1 | 30.1 | 31.4 | 86.5* | 23.6 | 29.2 | 35.9 | 58.7*
COc1cnc(N(C)C)nc1Sc1ccc(Cl)cc1 | 27.6 | 14.4 | 9.1 | 16.8 | -5.3 | 17.7 | ·
OCc1cn(-c2ccccc2)nc1-c1ccc(Br)cc1 | -6.6 | -2.8 | 66.7* | 24.6 | -16.0 | -12.0 | 28.2
COc1ccc(N=c2cc(-c3ccc(O)cc3)oc3ccccc23)cc1 | 39.9 | 31.1 | 47.1 | 6.7 | 37.7 | -1.2 | ·
CCNC(=S)N1CCN(c2ccccc2OCC)CC1 | 11.8 | 1.8 | 10.4 | 8.5 | 20.9 | -16.1 | ·
CC1(C)CC(n2c(NCCO)nc3c(c2=O)C2(CCCC2)Cc2ccccc2-3)CCO1 (configuration not stated) | 20.8 | 36.0 | 51.7* | -4.5 | 14.3 | 3.9 | 48.7*
CCCN1C(=O)C(=O)c2cc(Cl)ccc21 | 13.1 | 13.6 | 61.4* | -1.1 | · | · | 39.9*
C#CCOCCOCCOCCNc1nc(N2CCN(C(=O)CCCCCCCCCCNC(=O)[C@H](CO)n3cc(CCCCCN)nn3)CC2)nc(N2CCN(C(=O)CCCCCCCCCCNC(=O)[C@H](CCCN=C(N)N)n3cc(C[C@@H](C)CC)nn3)CC2)n1 | 33.5 | 20.4 | 52.3* | 15.5 | · | · | 49.1*
COCCOc1ccc(C(F)(F)F)cc1NC(=O)c1ccccc1 | 15.9 | 14.2 | 17.0 | 8.3 | 32.0 | -0.5 | ·
CC(C)OC(=O)c1cccnc1SCc1cc(=O)n2ccccc2n1 | 28.3 | 8.4 | 65.3* | 23.6 | 9.3 | -17.1 | 44.0*
CSc1ccccc1C(=O)NCCS(=O)(=O)N1CCN(c2ccc(F)cc2)CC1 | 3.5 | -3.9 | 4.5 | 11.4 | · | -6.6 | ·
Cc1ccc(C)c(N2CCN(c3ncccc3[N+](=O)[O-])CC2)c1 | -12.1 | -0.7 | 15.3 | 21.0 | 19.9 | 42.6 | ·
O=C(NCc1ccccc1)c1ccc(Oc2ccc(C(=O)NCc3ccccc3)cc2)cc1 | -9.1 | -0.6 | -4.7 | 13.5 | 13.5 | 6.8 | ·
O=C(O)c1ccc(N=Cc2c(O)ccc3ccccc23)cc1 | 8.1 | 11.6 | 58.4* | 14.6 | 0.5 | 0.1 | 56.2*

From PubChem BioAssay
